# Measured values as given in PubChem BioAssay AID1345085 (National Center for Advancing Translational Sciences (NCATS), 2018).
# Results filed as inconclusive are left out. Calls of active or inactive are those of the source. The call rests on the fitted dose curve; in most records, active means well fitted cell-killing curve with a large enough effect; inconclusive means small, poorly fitted or top-dose-only effect, or effect the other way; inactive means no such curve, though single readings can be large or run the other way.
# System: CASKI
# Assay: Confirmatory qHTS for gynecologic anti-cancer compounds from libraries of approved drugs and bioactive compounds; further: nearly all actives have a fitted effect of over 55% in size
# Conditions: gynecologic cancer cell panel viability, ATPlite luminescence, 48 h; series mostly up to 57.6 µM
# Method in brief: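 ATP-based luminescent viability (ATPlite) after 48 h drug treatment at 37 °C, 5% CO2, across 57.5 uM–0.977 nM in 1:3 steps. Cells seeded at 1,000 per well 16 h beforehand; IC50 values computed, HEK 293T as selectivity control.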
# On the % scale 0 is the no-effect control and ±100 the full control effect; potency means the concentration at half of the fitted maximal effect.
SMILES,Potency,"activity change, negative = viability loss"
COc1ccc(OC)c(-c2nnc3ccc(-c4ccc(OC)c(O[C@@H]5CCOC5)c4)nn23)c1,inactive,
O=C(CCCCCCC(=O)Nc1ccccc1)NO,12.2 µM (active),
CC(C)CC(=O)Nc1n[nH]c2c1CN(C(=O)C1CCN(C)CC1)C2(C)C,3.43 µM (active),
CC(C)n1nc(-c2cc3cc(O)ccc3[nH]2)c2c(N)ncnc21,8.63 µM (active),
COc1cc(N2CCC(N3CCN(C)CC3)CC2)ccc1Nc1ncc(Cl)c(Nc2ccccc2S(=O)(=O)C(C)C)n1,12.2 µM (active),
CC(=O)NCC(=O)N1C2CCC1c1cc(Nc3ncc(C(F)(F)F)c(NC4CCC4)n3)ccc12 (stereo not drawn),9.68 µM (active),
CCc1cccc(CC)c1NC(=O)N1Cc2[nH]nc(NC(=O)c3ccc(N4CCN(C)CC4)cc3)c2C1,19.3 µM (active),
Cn1c(=O)c(F)c(Nc2ccc(I)cc2F)c2c(=O)n(CC(O)CO)cnc21 (stereo not drawn),24.3 µM (active),
COc1ccc(CCC(=O)c2c(O)cc(O[C@@H]3O[C@H](CO)[C@@H](O)[C@H](O)[C@H]3O[C@@H]3O[C@@H](C)[C@H](O)[C@@H](O)[C@H]3O)cc2O)cc1O,inactive,
CCc1nc(C(N)=O)c(Nc2ccc(N3CCC(N4CCN(C)CC4)CC3)c(OC)c2)nc1NC1CCOCC1,11.9 µM (active),
CN(C)C/C=C/C(=O)Nc1cc2c(Nc3ccc(F)c(Cl)c3)ncnc2cc1OC1CCOC1 (stereo not drawn),21.7 µM (active),
NS(=O)(=O)c1ccc(Nc2nc(OCC3CCCCC3)c3[nH]cnc3n2)cc1,inactive,
COc1cc2c(Oc3ccc(-c4cnc(Nc5ccc(F)cc5)n(C)c4=O)cc3F)ccnc2cc1OCCCN1CCOCC1,inactive,
COc1ccc2cc3[n+](cc2c1OC)CCc1cc2c(cc1-3)OCO2,10.9 µM (active),
CN(C)C1CCN(C(=O)c2ccc(NC(=O)Nc3nc(N4CCOCC4)nc(N4CCOCC4)n3)cc2)CC1,0.273 µM (active),
O=C1N(c2ccccc2)c2ccccc2C1(Cc1ccncc1)Cc1ccncc1,inactive,
COc1ccc(-c2cc3nccn3c(Nc3ncccc3C(N)=O)n2)cc1OC,inactive,

SMILES,Potency,"activity change, negative = viability loss"
COC(=O)c1ccc2c(C(=Nc3ccc(N(C)C(=O)CN4CCN(C)CC4)cc3)c3ccccc3)c(O)[nH]c2c1,inactive,
CC(=O)OC12COC1CC(O)C1(C)C(=O)C(O)C3=C(C)C(OC(=O)C(O)C(NC(=O)OC(C)(C)C)c4ccccc4)CC(O)(C(OC(=O)c4ccccc4)C21)C3(C)C (stereo not drawn),inactive,
Nc1cccc(-c2cc3c(Oc4cccc(O)c4)ncnc3[nH]2)c1,7.69 µM (active),
Cc1nc(NC(=O)N2CCCC2C(N)=O)sc1-c1ccnc(C(C)(C)C(F)(F)F)c1 (stereo not drawn),7.69 µM (active),
O=C(Nc1cccnc1)N1CCC(Cc2cccc(Oc3ccc(C(F)(F)F)cn3)c2)CC1,12.2 µM (active),
Cc1cnc(Nc2cccc(CN3CCOCC3)c2)nc1Nc1cccc(S(=O)(=O)NC(C)(C)C)c1,15.3 µM (active),
CCCCc1nc2cc(/C=C/C(=O)NO)ccc2n1CCN(CC)CC,4.85 µM (active),
CC(C)c1nn(-c2c(Cl)cccc2Cl)c2nc(Cc3ccc(OCCO)cc3)[nH]c(=O)c12,0.137 µM (active),
CO[C@@]12[C@H](COC(N)=O)C3=C(C(=O)C(C)=C(N)C3=O)N1C[C@@H]1N[C@@H]12,inactive,
CN(NC(=O)CC(=O)NN(C)C(=S)c1ccccc1)C(=S)c1ccccc1,inactive,
CC(=O)O[C@H]1C(=O)[C@@]2(C)[C@H]([C@H](OC(=O)c3ccccc3)[C@]3(O)C[C@H](OC(=O)[C@H](O)[C@@H](NC(=O)c4ccccc4)c4ccccc4)C(C)=C1C3(C)C)[C@]1(OC(C)=O)CO[C@@H]1C[C@@H]2O,,-4.63% [at 10.7 µM] (inactive)
Cc1nc(Nc2n[nH]c3c2CN(C(=O)NC(CN(C)C)c2ccccc2)C3(C)C)c2sccc2n1 (stereo not drawn),3.06 µM (active),
COc1cc2nccc(Oc3ccc(NC(=O)Nc4cc(C)on4)c(Cl)c3)c2cc1OC,27.3 µM (active),
CC[C@H](Nc1ncnc2nc[nH]c12)c1nc2cccc(F)c2c(=O)n1-c1ccccc1,,-2.62% [at 10.7 µM] (inactive)
COc1ccccc1N1CCN(CC(O)COc2cccc3ccccc23)CC1 (stereo not drawn),inactive,
CC(C)(C)C(=O)OCOP(=O)(COCCn1cnc2c(N)ncnc21)OCOC(=O)C(C)(C)C,inactive,
